Several values for one entry are separate records, joined by “and”; a condition that tells them apart may be missing. Identical values can stand only once. Records with an inconclusive call do not appear. Activity calls are given as the source filed them. Unless noted, calls come from the whole dose curve; as a rule, active = well fitted curve in the direction sought with a large enough effect in the repeat runs; inconclusive = weak or mixed curves; inactive = no such curve, though single readings can be large; an effect the other way counts as inactive or inconclusive.
Columns and labels:
[1] = target: Thyrotropin receptor (Homo sapiens) (UniProt P16473); experiment: qHTS assay to identify small molecule agonists of the thyroid stimulating hormone receptor (TSHR) signaling pathway (AID 1224843; calls by dose curve; note: nearly all actives have a fitted effect of over 45% in size)
Summary of the method: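 A cell-based cAMP HTRF format was run in TSHR-transfected HEK293 cells, 800 per well. Treatment: 30 min, room temperature. Detection: 1 h with labelled cAMP and anti-cAMP cryptate. Concentration-response over 15 points, three replicates.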

[2] = qHTS assay to identify small molecule agonists of the hypoxia (HIF-1) signaling pathway - cell viability counter screen (AID 1224844; calls by dose curve; note: nearly all actives have a fitted effect of over 50% in size)
Summary of the method: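 CellTiter-Glo luminescence read-out, 30 min RT, taken in the same wells as the beta-lactamase HRE reporter assay; HRE-bla ME-180 cells, 0.5% dialyzed FBS, 17 hr compound treatment at 37C, 5% CO2.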

[3] = qHTS assay to identify small molecule agonists of H2AX (AID 1224845; active = well fitted activation curve with a large enough effect in the signal ratio in the repeat runs, not every such curve was filed as active; the % refers to the signal ratio)
Summary of the method: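 Phospho-H2AX Ser139 measured by HTRF (ex 320 nm; em 665 and 620 nm) after 24 hr antibody incubation. Compounds, 15 concentrations, 0.76% DMSO, were applied to CHO-K1 cells for 3hr at 37C before lysis.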

[4] = qHTS assay to identify small molecule agonists of the hypoxia (HIF-1) signaling pathway (AID 1224846; active = well fitted activation curve with a large enough effect in the signal ratio in the repeat runs, not every such curve was filed as active; the % refers to the signal ratio)
Summary of the method: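 Beta-lactamase FRET read-out (CCF4-AM substrate) from ME-180 cells carrying an HRE-driven bla reporter, after 17 hrs compound exposure at 37C/5% CO2. Cells were seeded at 2,000 per well in 0.5% dialyzed FBS medium and preincubated 5 hrs.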

[5] = qHTS assay to identify small molecule agonists of H2AX - cell viability counter screen (AID 1224847; calls by dose curve; note: top concentration of the series differs between compounds; nearly all actives have a fitted effect of over 30% in size)
Summary of the method: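 Read-out: CellTiter-Glo luminescence, 30 min RT. Cells: wild-type CHO-K1, 1000/well, 10% FBS, plated overnight at 37C. Treatment: 15 concentrations, 3 hr, 37C, 0.76% DMSO.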

[6] = qHTS RealTime-Glo MT Cell Viability Assay in HepG2 cells - 24 hour (AID 1224867); note: nearly all actives have a fitted effect of over 50% in size
Summary of the method: (§1)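 Cell number in HepG2 cultures estimated from NanoLuc luminescence generated by metabolic reduction of a prosubstrate by living cells. The homogeneous, nonlytic format allowed repeated reads at 0, 8, 16, 24, 32 and 40 h of compound exposure.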

[7] = qHTS RealTime-Glo MT Cell Viability Assay in HEK293 cells - 32 hour (AID 1224868); note: top concentration of the series differs between compounds; nearly all actives have a fitted effect of over 50% in size
Summary of the method: (§2)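 Homogeneous bioluminescent viability format in HEK293 cells (600 cells/well). Following 5 h at 37 C/5% CO2, 23 nL compound was pintooled; the signal was measured repeatedly during 40 h incubation.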

[8] = A CellTox Green Cytotoxicity Assay to monitor cytotoxicity in HEK293 cells - 0 hour (AID 1224869); note: nearly all actives have a fitted effect of over 50% in size
Summary of the method: (§3)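 Read-out: fluorescence of a cell-impermeant cyanine dye staining DNA of dead cells, proportional to cytotoxicity. HEK293, 600 cells/well with reagent, compound (23 nL DMSO) added after 5 h; reads at 0, 8, 16, 24, 32, 40 h.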

[9] = qHTS RealTime-Glo MT Cell Viability Assay in HepG2 cells - 40 hour (AID 1224870); note: nearly all actives have a fitted effect of over 50% in size
Summary of the method: (§4)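 Real-time viability: cells seeded at 600 per well together with NanoLuc and cell-permeant prosubstrate, compounds added after 5 h incubation. Luminescence tracked at 0, 8, 16, 24, 32 and 40 h of exposure.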

[10] = A CellTox Green Cytotoxicity Assay to monitor cytotoxicity in HEK293 cells - 40 hour (AID 1224871); note: nearly all actives have a fitted effect of over 45% in size
Summary of the method: as §3

[11] = qHTS RealTime-Glo MT Cell Viability Assay in HEK293 cells - 16 hour (AID 1224872)
Summary of the method: as §2

[12] = qHTS RealTime-Glo MT Cell Viability Assay in HepG2 cells - 8 hour (AID 1224873); note: nearly all actives have a fitted effect of over 55% in size
Summary of the method: as §4

[13] = A CellTox Green Cytotoxicity Assay to monitor cytotoxicity in HEK293 cells - 24 hour (AID 1224875); note: nearly all actives have a fitted effect of over 45% in size
Summary of the method: as §3

[14] = A CellTox Green Cytotoxicity Assay to monitor cytotoxicity in HepG2 cells - 16 hour (AID 1224876); note: nearly all actives have a fitted effect of over 45% in size
Summary of the method: (§5)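 HepG2, 600 cells/well premixed w/ CellTox Green; 5 h settle, 37 C/5% CO2; pintool cpd add (DMSO); 37 C, 40 h; fluorescence read at 0, 8, 16, 24, 32, 40 h.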

[15] = A CellTox Green Cytotoxicity Assay to monitor cytotoxicity in HepG2 cells - 24 hour (AID 1224878); note: nearly all actives have a fitted effect of over 45% in size
Summary of the method: as §5

[16] = A CellTox Green Cytotoxicity Assay to monitor cytotoxicity in HepG2 cells - 40 hour (AID 1224879); note: nearly all actives have a fitted effect of over 40% in size
Summary of the method: as §5

[17] = qHTS RealTime-Glo MT Cell Viability Assay in HEK293 cells - 0 hour (AID 1224880)
Summary of the method: (§6)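 Luminescence readout at each listed time point; HEK293, 600 cells/well, RealTime-Glo MT reagent added with cells; compounds pinned (23 nL in DMSO) after 5 h at 37 C; continuous culture at 37 C.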

[18] = qHTS assay to identify small molecule agonists of the estrogen related receptor (ERR) signaling pathway from Tox21 library (AID 1224849; calls by dose curve; note: nearly all actives have a fitted effect of over 15% in size); details: ERR reporter cell line, ONE-Glo luciferase, 18 h
Summary of the method: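 Luminescence readout (ONE-Glo, 30 min RT) after 18 h compound exposure at 37 C of NTP-supplied ERR reporter cells; cells were plated 6 h before compound addition by pin tool.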

[19] = qHTS RealTime-Glo MT Cell Viability Assay in HEK293 cells - 40 hour (AID 1224874); details: RealTime-Glo luminescence; max response: active compounds read low; note: nearly all actives have a fitted effect of over 50% in size
Summary of the method: as §6

[20] = qHTS RealTime-Glo MT Cell Viability Assay in HepG2 cells - 32 hour (AID 1224877); note: nearly all actives have a fitted effect of over 55% in size
Summary of the method: as §1
% is set by controls: 0 for no effect and ±100 for the full control effect.

Sequence of Thyrotropin receptor (Homo sapiens) (P16473 whole entry, looked up): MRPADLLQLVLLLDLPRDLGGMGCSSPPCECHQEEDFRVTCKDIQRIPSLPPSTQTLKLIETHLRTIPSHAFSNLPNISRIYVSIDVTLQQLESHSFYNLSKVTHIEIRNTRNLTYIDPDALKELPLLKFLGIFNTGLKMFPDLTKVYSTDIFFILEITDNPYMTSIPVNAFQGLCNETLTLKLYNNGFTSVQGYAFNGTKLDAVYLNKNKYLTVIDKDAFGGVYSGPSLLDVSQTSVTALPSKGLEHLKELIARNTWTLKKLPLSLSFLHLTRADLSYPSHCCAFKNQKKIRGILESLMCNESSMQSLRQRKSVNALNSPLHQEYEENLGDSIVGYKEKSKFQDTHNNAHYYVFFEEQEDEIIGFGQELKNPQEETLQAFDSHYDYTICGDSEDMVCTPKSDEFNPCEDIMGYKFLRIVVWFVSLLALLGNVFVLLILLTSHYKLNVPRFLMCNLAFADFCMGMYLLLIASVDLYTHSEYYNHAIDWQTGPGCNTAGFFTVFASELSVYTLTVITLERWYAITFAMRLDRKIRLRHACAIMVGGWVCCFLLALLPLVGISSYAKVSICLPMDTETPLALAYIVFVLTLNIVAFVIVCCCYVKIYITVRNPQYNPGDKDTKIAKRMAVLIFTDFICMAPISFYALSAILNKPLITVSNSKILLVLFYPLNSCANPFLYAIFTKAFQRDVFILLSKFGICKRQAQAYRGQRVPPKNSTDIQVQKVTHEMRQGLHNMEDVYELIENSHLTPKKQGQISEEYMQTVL

NC(CO)(CO)CO
inactive: Potency [1] | Potency [2] | Potency [3] | outcome [4] | Potency [5] | Potency [6] | Potency [7] | Potency [8] | Potency [9] | Potency [10] | Potency [11] | Potency [12] | Potency [13] | Potency [14] | Potency [15] | Potency [16] | Potency [17]

COc1ccc2c(c1)c(CC(=O)O)c(C)n2C(=O)c1ccc(Cl)cc1
inactive: Potency [1] | Potency [2] | Potency [3] | outcome [4] | Potency [5] | activity change, positive = activation ([18]; at 42.5 µM (top of the series)) -11.8% | activity change, positive = activation ([18]; at 92.4 µM (top of the series)) -34.2% and -25.5% | Potency [6] | Potency [7] | Potency [8] | Potency [9] | Potency [11] | Potency [12] | max response [19] -7.62% and 0.0637% | Potency [13] | Potency [14] | Potency [15] | Potency [16] | Potency [17]

C=C(C)C(=O)OCC(C)O (centres undefined)
inactive: Potency [1] | Potency [2] | Potency [3] | outcome [4] | Potency [5] | Potency [6] | Potency [7] | Potency [8] | Potency [9] | Potency [10] | Potency [11] | Potency [12] | max response [19] 1.34% and 8.53% and -3.84% | Potency [13] | Potency [14] | Potency [20] | Potency [15] | Potency [16] | Potency [17]

CCOC(N)=O
inactive: Potency [1] | Potency [2] | Potency [3] | outcome [4] | Potency [5] | Potency [6] | Potency [7] | Potency [8] | Potency [9] | Potency [11] | Potency [12] | max response [19] 6.85% and 12.6% and -3.78% | Potency [13] | Potency [14] | Potency [20] | Potency [15] | Potency [16] | Potency [17]

C=CCc1ccc(O)c(OC)c1
inactive: Potency [1] | Potency [2] | Potency [3] | outcome [4] | Potency [5] | Potency [6] | Potency [7] | Potency [8] | Potency [9] | Potency [10] | Potency [11] | Potency [12] | max response [19] -1.8% and -13.4% and 5.2% | Potency [13] | Potency [14] | Potency [20] | Potency [15] | Potency [16] | Potency [17]

CC(=O)CCC(=O)O
inactive: Potency [1] | Potency [2] | Potency [3] | outcome [4] | Potency [5] | Potency [6] | Potency [7] | Potency [8] | Potency [9] | Potency [10] | Potency [11] | Potency [12] | max response [19] -1.85% and 3.92% and 7.17% | Potency [13] | Potency [14] | Potency [15] | Potency [16] | Potency [17]

CC(=O)C(=O)O
inactive: Potency [1] | Potency [2] | Potency [3] | outcome [4] | Potency [5] | Potency [6] | Potency [7] | Potency [8] | Potency [9] | Potency [10] | Potency [11] | Potency [12] | max response [19] -1.91% and -9.51% and -2.01% | Potency [13] | Potency [14] | Potency [15] | Potency [16] | Potency [17]

NC(=O)c1cccnc1
inactive: Potency [1] | Potency [2] | Potency [3] | outcome [4] | Potency [5] | Potency [6] | Potency [7] | Potency [8] | Potency [9] | Potency [11] | Potency [12] | max response [19] 9.96% and -1.91% and 6.24% | Potency [13] | Potency [14] | Potency [20] | Potency [15] | Potency [16] | Potency [17]

O=c1[nH]cnc2c1ncn2[C@H]1CC[C@@H](CO)O1
inactive: Potency [1] | Potency [2] | Potency [3] | outcome [4] | Potency [5] | activity change, positive = activation ([18]; at 42.5 µM (top of the series)) 4.94% | activity change, positive = activation ([18]; at 92.4 µM (top of the series)) 7.43% and 1.63% | Potency [6] | Potency [7] | Potency [8] | Potency [9] | Potency [11] | Potency [12] | max response [19] 9.2% and 0.925% and -0.369% | Potency [13] | Potency [14] | Potency [15] | Potency [16] | Potency [17]

Oc1ccccc1
inactive: Potency [1] | Potency [2] | Potency [3] | outcome [4] | Potency [5] | Potency [6] | Potency [7] | Potency [8] | Potency [9] | Potency [10] | Potency [11] | Potency [12] | max response [19] 1.54% [middle of 5 runs] | Potency [13] | Potency [14] | Potency [20] | Potency [15] | Potency [16] | Potency [17]
